This note sets out measurements from article PMC7862700, “An all-to-all approach to the identification of sequence-specific readers for epigenetic DNA modifications on cytosine”.

Common to all, as to assay: DAPPL (digital affinity profiling via proximity ligation, sequencing); 10 mM Tris-HCl pH 7.5, 50 mM NaCl, 1 mM DTT, 4% glycerol, room temperature, 30 min; GST-TFs on glutathione beads, 16-mer random dsDNA library, 0.1% formaldehyde crosslink after washing; high values mean tight binding
The target in one test is T1, FEV (Homo sapiens, UniProt Q99581 1-238).
T1 sequence: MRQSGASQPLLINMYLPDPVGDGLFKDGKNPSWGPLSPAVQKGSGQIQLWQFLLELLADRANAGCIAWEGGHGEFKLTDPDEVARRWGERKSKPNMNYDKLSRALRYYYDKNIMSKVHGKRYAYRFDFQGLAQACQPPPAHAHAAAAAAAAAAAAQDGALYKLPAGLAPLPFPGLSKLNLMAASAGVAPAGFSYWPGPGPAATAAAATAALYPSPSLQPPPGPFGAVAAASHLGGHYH
As to conditions: protein: recombinant; tags: N-terminal GST; dsDNA, one strand shown. In a few lines: (§1)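 Yeast served to express human transcription factors as GST fusions, which were then captured on glutathione beads and labelled with DNA barcodes. Pooled with a tag-only sample, they were incubated with 200 nmole of a 16-mer random double-stranded DNA library for 30 min at room temperature in Tris/NaCl/DTT/glycerol buffer, washed, crosslinked with 0.1% formaldehyde, ligated by proximity, amplified by PCR and sequenced. Dividing each hexamer's read frequency for a factor by its frequency for the tag-only sample gives the binding signal.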

The target in another test is ETV5 (Homo sapiens, UniProt P41161 1-510). As to conditions: protein: recombinant; tags: N-terminal GST; dsDNA, one strand shown. The gist of the method: as §1
The target of another test is HSF1 (Homo sapiens, UniProt Q00613 1-529). As to conditions: protein: recombinant; tags: N-terminal GST; chain copies: 3; dsDNA, one strand shown. The gist of the method: as §1
In the next test the target is T2, SPIC (Homo sapiens, UniProt Q8N5J4 1-248).
T2 sequence: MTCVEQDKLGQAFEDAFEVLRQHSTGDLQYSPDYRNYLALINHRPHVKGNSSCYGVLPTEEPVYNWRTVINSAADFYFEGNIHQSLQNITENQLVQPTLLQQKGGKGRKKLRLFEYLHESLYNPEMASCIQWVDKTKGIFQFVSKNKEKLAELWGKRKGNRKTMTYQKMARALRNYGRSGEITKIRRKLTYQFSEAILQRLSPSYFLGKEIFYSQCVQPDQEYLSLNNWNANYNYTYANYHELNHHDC
As to conditions: protein: recombinant; tags: N-terminal GST; dsDNA, one strand shown. In a few lines: as §1

The next test has as its target ELF4 (Homo sapiens, UniProt Q99607 1-663). As to conditions: protein: recombinant; tags: N-terminal GST; dsDNA, one strand shown. The gist of the method: as §1
Another test has as its target T3, ELK4 (Homo sapiens, UniProt P28324-2 1-405).
T3 sequence: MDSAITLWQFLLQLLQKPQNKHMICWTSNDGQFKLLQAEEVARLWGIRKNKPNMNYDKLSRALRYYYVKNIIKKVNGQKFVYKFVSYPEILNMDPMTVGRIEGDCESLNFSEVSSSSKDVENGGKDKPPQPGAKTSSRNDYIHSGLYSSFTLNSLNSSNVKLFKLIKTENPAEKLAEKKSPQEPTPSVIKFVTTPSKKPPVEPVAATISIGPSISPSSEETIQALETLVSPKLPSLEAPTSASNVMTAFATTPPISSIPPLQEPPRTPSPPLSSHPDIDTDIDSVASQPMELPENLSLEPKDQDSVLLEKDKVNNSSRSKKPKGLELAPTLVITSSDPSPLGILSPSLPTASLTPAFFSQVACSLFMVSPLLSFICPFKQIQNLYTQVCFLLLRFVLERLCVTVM
As to conditions: protein: recombinant; tags: N-terminal GST; dsDNA, one strand shown. In a few lines: as §1

The next test concerns the target T4, ETV2 (Homo sapiens, UniProt O00321 1-342).
T4 sequence: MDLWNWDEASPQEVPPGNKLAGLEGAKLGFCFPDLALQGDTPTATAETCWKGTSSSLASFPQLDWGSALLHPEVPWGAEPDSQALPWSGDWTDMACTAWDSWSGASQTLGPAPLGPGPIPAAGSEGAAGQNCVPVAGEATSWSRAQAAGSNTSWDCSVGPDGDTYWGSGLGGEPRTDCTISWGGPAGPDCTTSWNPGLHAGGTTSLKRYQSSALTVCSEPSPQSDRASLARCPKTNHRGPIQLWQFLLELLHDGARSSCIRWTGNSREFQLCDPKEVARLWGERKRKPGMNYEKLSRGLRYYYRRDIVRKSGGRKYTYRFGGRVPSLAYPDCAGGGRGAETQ
The settings on record: protein: recombinant; tags: N-terminal GST; dsDNA, one strand shown. In a few lines: as §1

A further test addresses T5, ELF3 (Homo sapiens, UniProt P78545 1-371).
T5 sequence: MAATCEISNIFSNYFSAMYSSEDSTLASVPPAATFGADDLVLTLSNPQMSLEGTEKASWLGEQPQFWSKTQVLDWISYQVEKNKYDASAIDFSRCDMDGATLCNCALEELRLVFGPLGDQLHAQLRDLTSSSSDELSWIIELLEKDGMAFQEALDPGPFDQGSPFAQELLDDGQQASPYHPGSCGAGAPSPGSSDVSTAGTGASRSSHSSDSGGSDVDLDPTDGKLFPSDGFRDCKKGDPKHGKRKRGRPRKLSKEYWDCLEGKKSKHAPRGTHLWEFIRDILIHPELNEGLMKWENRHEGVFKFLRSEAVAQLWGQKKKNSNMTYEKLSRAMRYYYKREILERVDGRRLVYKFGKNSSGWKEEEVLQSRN
The settings on record: protein: recombinant; tags: N-terminal GST; dsDNA, one strand shown. The gist of the method: as §1

Another test deals with CRX (Homo sapiens, UniProt O43186 1-299). The settings on record: protein: recombinant; tags: N-terminal GST; dsDNA, one strand shown. The gist of the method: as §1
The target in a further test is ETV1 (Homo sapiens, UniProt P50549 1-477). The settings on record: protein: recombinant; tags: N-terminal GST; dsDNA, one strand shown. The gist of the method: as §1
The target in another test is T6, ERF (Homo sapiens, UniProt P50548 1-548).
T6 sequence: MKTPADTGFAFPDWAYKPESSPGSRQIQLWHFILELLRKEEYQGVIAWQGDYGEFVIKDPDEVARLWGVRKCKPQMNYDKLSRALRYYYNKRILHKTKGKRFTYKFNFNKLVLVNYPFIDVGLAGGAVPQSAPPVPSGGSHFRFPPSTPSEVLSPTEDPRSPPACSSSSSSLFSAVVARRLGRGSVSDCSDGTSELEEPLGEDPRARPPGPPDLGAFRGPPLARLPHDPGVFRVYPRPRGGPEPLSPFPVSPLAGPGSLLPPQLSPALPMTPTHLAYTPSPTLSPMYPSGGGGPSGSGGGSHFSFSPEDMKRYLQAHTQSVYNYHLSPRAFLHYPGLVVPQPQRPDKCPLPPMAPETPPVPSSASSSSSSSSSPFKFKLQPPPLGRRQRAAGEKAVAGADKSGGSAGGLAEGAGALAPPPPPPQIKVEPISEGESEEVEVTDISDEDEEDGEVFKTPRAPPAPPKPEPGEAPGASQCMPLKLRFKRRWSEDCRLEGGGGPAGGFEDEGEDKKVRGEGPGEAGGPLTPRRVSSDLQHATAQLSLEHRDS
As to conditions: protein: recombinant; tags: N-terminal GST; dsDNA, one strand shown. The gist of the method: as §1

The next test concerns the target T7, ETV3L (Homo sapiens, UniProt Q6ZN32 1-361).
T7 sequence: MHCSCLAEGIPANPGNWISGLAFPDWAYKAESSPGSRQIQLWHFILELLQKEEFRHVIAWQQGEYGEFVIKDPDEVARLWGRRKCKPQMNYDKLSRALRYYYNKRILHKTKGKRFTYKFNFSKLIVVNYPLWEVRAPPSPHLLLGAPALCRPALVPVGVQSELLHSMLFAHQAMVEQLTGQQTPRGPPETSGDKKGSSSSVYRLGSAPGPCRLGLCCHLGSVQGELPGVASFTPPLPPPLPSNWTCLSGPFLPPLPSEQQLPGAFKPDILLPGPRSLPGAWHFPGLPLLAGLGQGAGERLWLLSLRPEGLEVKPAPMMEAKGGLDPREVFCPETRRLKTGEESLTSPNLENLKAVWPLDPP
The settings on record: protein: recombinant; tags: N-terminal GST; dsDNA, one strand shown. The gist of the method:
as §1

Another test has as its target T8, ETS2 (Homo sapiens, UniProt P15036 1-469).
T8 sequence: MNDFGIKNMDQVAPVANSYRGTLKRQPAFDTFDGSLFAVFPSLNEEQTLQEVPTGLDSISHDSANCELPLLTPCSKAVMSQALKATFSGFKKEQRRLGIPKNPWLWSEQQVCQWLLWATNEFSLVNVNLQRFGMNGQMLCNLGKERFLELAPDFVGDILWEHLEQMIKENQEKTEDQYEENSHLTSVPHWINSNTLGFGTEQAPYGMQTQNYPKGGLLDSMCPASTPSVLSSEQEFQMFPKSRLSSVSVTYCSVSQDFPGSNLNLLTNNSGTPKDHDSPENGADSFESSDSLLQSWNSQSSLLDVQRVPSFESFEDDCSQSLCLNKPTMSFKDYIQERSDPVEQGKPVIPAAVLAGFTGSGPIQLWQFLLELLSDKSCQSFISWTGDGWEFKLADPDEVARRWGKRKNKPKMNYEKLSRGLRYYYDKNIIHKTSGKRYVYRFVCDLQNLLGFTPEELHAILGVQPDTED
As to conditions: protein: recombinant; tags: N-terminal GST; dsDNA, one strand shown. In a few lines: as §1

Another test concerns the target T9, SPDEF (Homo sapiens, UniProt O95238 1-335).
T9 sequence: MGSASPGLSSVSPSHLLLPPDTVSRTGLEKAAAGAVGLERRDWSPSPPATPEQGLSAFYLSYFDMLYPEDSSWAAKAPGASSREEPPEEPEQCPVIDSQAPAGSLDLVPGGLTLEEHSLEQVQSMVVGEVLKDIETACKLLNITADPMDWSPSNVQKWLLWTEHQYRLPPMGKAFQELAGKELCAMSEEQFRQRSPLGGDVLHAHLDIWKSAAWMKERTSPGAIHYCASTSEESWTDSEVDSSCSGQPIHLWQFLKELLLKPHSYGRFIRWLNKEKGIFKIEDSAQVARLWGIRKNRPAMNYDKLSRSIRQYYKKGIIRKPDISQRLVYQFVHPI
The settings on record: protein: recombinant; tags: N-terminal GST; dsDNA, one strand shown. The gist of the method:
as §1

The target of the next test is T10, ETV7 (Homo sapiens, UniProt Q9Y603 1-341).
T10 sequence: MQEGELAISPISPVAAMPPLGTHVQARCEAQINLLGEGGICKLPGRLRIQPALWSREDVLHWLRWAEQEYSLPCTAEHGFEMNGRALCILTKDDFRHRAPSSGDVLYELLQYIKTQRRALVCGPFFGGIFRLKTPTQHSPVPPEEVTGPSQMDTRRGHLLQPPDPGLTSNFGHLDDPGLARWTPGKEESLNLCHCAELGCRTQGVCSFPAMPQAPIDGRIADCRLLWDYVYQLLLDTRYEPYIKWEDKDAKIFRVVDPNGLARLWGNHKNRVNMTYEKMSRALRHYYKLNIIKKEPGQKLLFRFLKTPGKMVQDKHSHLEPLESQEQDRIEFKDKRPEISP
As to conditions: protein: recombinant; tags: N-terminal GST; dsDNA, one strand shown. The gist of the method:
as §1

Another test deals with T11, ELF5 (Homo sapiens, UniProt Q9UKW6-2 1-255).
T11 sequence: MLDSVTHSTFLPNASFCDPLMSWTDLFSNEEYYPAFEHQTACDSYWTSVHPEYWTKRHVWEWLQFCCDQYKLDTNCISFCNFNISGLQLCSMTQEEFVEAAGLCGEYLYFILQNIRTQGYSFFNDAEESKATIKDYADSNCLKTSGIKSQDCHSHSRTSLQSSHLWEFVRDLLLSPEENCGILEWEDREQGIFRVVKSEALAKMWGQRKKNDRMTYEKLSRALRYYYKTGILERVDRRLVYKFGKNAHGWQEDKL
As to conditions: protein: recombinant; tags: N-terminal GST; dsDNA, one strand shown. In a few lines:
as §1

The target in a further test is T12, ETV3 (Homo sapiens, UniProt P41162-2 1-143).
T12 sequence: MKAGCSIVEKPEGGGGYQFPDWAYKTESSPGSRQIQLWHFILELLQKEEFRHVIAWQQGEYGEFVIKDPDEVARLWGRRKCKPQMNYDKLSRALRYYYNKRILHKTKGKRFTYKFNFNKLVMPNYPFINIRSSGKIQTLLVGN
The settings on record: protein: recombinant; tags: N-terminal GST; dsDNA, one strand shown. In a few lines: as §1

For a further test, the target named is ETV6 (Homo sapiens, UniProt P41212 1-452). The settings on record: protein: recombinant; tags: N-terminal GST; dsDNA, one strand shown. In a few lines:
as §1

Chain of ETV1 (P50549 whole entry): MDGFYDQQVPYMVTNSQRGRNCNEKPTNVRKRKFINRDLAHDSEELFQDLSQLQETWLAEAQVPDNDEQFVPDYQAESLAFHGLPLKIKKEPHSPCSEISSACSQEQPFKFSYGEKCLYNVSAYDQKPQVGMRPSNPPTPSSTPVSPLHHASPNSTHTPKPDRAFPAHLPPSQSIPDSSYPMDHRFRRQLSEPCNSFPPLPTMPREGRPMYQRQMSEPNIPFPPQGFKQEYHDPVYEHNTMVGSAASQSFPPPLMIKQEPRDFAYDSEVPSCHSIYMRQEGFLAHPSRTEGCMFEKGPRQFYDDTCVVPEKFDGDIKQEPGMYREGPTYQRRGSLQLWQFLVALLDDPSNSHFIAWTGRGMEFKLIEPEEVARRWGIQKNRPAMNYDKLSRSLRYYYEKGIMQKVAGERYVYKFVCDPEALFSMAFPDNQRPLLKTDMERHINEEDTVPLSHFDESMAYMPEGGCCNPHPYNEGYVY
Chain of ELF4 (Q99607 whole entry): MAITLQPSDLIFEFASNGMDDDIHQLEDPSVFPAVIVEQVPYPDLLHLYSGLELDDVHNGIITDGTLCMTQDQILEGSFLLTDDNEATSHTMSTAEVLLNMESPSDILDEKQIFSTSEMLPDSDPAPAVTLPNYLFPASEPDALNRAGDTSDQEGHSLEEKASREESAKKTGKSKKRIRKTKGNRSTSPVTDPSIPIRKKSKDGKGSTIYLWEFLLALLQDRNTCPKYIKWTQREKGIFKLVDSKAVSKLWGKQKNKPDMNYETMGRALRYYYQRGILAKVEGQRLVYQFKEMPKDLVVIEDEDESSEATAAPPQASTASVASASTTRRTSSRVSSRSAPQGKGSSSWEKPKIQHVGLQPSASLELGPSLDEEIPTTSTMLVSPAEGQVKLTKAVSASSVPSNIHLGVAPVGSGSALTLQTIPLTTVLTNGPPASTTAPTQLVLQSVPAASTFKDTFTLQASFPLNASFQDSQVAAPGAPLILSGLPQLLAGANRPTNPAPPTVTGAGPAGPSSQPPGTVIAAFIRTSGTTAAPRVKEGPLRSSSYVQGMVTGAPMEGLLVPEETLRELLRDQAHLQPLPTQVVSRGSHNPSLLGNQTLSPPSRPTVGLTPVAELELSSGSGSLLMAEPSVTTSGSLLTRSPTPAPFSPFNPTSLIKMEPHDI
Chain of HSF1 (Q00613 whole entry): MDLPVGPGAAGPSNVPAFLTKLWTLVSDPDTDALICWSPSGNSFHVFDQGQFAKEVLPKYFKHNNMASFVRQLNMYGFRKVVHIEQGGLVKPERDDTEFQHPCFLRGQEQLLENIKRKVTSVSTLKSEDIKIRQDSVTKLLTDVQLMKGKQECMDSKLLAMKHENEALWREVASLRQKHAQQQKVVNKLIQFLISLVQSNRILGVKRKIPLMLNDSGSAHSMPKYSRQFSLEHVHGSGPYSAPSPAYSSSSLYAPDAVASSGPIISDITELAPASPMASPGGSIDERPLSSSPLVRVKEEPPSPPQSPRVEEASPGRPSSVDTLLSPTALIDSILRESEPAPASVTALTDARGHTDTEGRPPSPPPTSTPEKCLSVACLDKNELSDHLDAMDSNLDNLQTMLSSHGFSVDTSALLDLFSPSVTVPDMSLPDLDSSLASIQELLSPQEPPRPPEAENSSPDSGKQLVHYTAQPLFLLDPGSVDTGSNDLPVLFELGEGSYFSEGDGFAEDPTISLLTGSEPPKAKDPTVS
Chain of ETV6 (P41212 whole entry): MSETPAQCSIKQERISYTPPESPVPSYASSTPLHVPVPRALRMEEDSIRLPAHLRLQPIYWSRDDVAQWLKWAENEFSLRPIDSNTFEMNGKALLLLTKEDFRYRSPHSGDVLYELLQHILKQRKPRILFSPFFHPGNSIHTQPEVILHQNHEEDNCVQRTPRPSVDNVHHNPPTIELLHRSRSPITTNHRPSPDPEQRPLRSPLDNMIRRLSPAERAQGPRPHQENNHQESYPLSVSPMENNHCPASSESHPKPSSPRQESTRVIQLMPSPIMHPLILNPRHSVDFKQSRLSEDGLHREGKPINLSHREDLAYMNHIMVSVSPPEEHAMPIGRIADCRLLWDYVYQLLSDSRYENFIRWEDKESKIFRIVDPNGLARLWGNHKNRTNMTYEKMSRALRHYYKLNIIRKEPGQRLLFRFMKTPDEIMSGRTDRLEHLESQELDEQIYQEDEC
Chain of CRX (O43186 whole entry): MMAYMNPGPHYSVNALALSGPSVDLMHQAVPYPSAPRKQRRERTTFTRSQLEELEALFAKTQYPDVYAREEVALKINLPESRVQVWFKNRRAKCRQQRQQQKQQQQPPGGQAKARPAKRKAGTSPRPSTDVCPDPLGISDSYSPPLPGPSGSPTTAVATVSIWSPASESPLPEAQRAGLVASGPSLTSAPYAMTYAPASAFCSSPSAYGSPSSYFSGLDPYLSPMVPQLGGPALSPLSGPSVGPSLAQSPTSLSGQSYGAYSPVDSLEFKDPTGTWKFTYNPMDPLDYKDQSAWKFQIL
Chain of ETV5 (P41161 whole entry): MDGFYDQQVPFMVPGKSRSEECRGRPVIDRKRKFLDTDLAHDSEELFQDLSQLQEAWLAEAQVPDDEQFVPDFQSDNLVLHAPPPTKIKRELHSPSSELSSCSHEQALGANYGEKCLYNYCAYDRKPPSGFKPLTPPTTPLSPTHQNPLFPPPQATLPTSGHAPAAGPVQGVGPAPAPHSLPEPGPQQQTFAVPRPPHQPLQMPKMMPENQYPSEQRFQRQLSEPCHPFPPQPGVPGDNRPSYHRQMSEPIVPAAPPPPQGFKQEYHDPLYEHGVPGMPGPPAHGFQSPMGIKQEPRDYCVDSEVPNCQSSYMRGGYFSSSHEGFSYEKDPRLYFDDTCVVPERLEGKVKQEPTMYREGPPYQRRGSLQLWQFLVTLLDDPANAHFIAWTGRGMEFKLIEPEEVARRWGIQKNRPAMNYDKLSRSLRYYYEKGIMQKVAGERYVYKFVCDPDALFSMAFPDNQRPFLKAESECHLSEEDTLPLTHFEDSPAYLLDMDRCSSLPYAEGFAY

Consider TATTTT, for which the binding signal is 1.23 fold enrichment (6-mer frequency, TF over GST control) with FEV; 1.39 fold enrichment (6-mer frequency, TF over GST control) with ETV5; 1.5 fold enrichment (6-mer frequency, TF over GST control) with HSF1; 1.42 fold enrichment (6-mer frequency, TF over GST control) in the test with SPIC; 1.4 fold enrichment (6-mer frequency, TF over GST control) in the test with ELF4; 1.49 fold enrichment (6-mer frequency, TF over GST control) in the test with ELK4. The binding signal in the test with ETV2 is 1.45 fold enrichment (6-mer frequency, TF over GST control); in the test with ELF3, 1.36 fold enrichment (6-mer frequency, TF over GST control); with CRX it was 1.77 fold enrichment (6-mer frequency, TF over GST control); with ETV1, 1.48 fold enrichment (6-mer frequency, TF over GST control); with ERF, 1.19 fold enrichment (6-mer frequency, TF over GST control); in the test with ETV3L it was 1.41 fold enrichment (6-mer frequency, TF over GST control). Further, the binding signal in the test with ETS2 is 1.35 fold enrichment (6-mer frequency, TF over GST control); with SPDEF, 1.24 fold enrichment (6-mer frequency, TF over GST control); in the test with ETV7, 1.49 fold enrichment (6-mer frequency, TF over GST control); with ELF5, 1.29 fold enrichment (6-mer frequency, TF over GST control); with ETV3, 1.39 fold enrichment (6-mer frequency, TF over GST control); with ETV6 it was 1.36 fold enrichment (6-mer frequency, TF over GST control).
